Screening results from PubChem.
Pf growth 48h – Primary qHTS for delayed death inhibitors of the malarial parasite plastid, 48 hour incubation; P. falciparum luciferase growth in erythrocytes, 48 h; Potency, µM (top dose mostly 28.7 µM), inactives show at the top dose activity change, negative = inhibition, most hits filed as inhibitors; actives 5.9% (n = 310,000); AID 504832, 2011; note: potency is the fitted concentration of half-maximal effect; % is set by controls: 0 for no effect and ±100 for the full control effect
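In quantitative HTS format, infected erythrocytes bearing luciferase-reporter parasites were treated for a single generation at 37 C. Luminescence after adding detection reagent served as the growth measure.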
Shiga inhibitor – A qHTS for Small Molecule Inhibitors of Shiga Toxin. Vero cells, Shiga toxin protein synthesis inhibition reporter. inhibition, % at 38.7 µM. actives 9.2% (n = 290,000); in the data active = inhibition mostly above about 28%, no sharp cut-off; inactive = mostly below about 43%; note: 0% is about no effect
Cycloheximide cs – Cycloheximide Counterscreen for Small Molecule Inhibitors of Shiga Toxin. cell reporter, cycloheximide protein synthesis inhibition counterscreen. max response, %. actives 12% (n = 300,000). AID 2314, 2010; in the data active = max response mostly above about 13%, no sharp cut-off; inactive = mostly below about 14%; note: read at 38.3 µM for the half of the compounds with a filed dose; 0% is about no effect
Pf growth 96h – Primary qHTS for delayed death inhibitors of the malarial parasite plastid, 96 hour incubation; P. falciparum luciferase reporter growth, 96 h; Potency, µM (series often up to 28.7 µM), inactives show at the top dose activity change, negative = inhibition, usual class: inhibitors; actives 6.9% (n = 320,000); note: potency is the fitted concentration of half-maximal effect; % is set by controls: 0 for no effect and ±100 for the full control effect
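Two-generation exposure (96 h) targets delayed-death phenotype. Reporter parasites carrying integrated firefly luciferase, in red cells at 2% hematocrit and 0.05% parasitemia final, kept at 37 C, 5% CO2; luminescence loss indicates inhibition.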
HCMV inh – qHTS Assay for inhibitors of the human cytomegalovirus (HCMV); HFF cells, HCMV-luciferase reporter, 72 h; stronger effect = lower value; activity change, negative = inhibition, % at 57.5 µM; actives 4.5% (n = 410,000); AID 1259415, 2018; in the data active = activity change below about -60%; inconclusive = no clear call, values can overlap the other calls; inactive = above about -39%; note: % is set by controls: 0 for no effect and ±100 for the full control effect
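Two compound doses tested in HFFs infected with HCMV-luciferase, MOI 1 PFU/cell, 72 h at 37C. Lysate luminescence read with OneGlo; data normalized against buffer-only and 10uM Salinomycin inhibitor controls.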
The depositor's hits bear a star; i = inactive; ? = inconclusive; . = not tested or not shown; + = active, no number; [ ] = remark or other dose. The list is not random: actives were taken first. Their share in the collection is about 20%. Unless noted, calls come from the whole dose curve; as a rule, active = well fitted inhibition curve with a large enough effect; inconclusive = small, poorly fitted or top-dose-only effect, or another doubt; inactive = no such curve, though single readings can be large or run the other way.

SMILES	Pf growth 48h	Shiga inhibitor	Cycloheximide cs	Pf growth 96h	HCMV inh
Cc1ccc(C(=O)N2CCN=C2SCc2ccc([N+](=O)[O-])cc2)cc1C	?	12	3	0%	31
O=c1[nH]c(=O)n([C@H]2C[C@H](O)[C@@H](CO)O2)cc1C(F)(F)F	-16%	11	-2	?	-1
CCOc1ccc(CC(=O)Nc2nccs2)cc1OCC	?	-2	-4	i	-22
N#CCCn1cc(/C=N/NC(N)=S)c(-c2ccc(Br)cc2)n1	26%	29	3	-2%	-70*
O=C1c2ccccc2CCC12N=NCC2c1ccc(Br)cc1 (stereo not given)	.	-8	11	2.3µM*	-18
CC(C)C(=O)Nc1cccc(C(=O)Nc2cc([N+](=O)[O-])ccc2F)c1	11%[5.75 µM]	-7	-4	-24%	?
CCOC(=O)N1CCN(C(=O)c2ccc3c(c2)NC(=O)/C(=C/c2ccccc2)S3)CC1	-9%	-2	8	15µM*	?
CCOc1ccc(C(CCc2ccccc2)NC(=O)c2ccccc2)cc1OCC (stereo not given)	4.7µM*	18	-3	.	0
N#Cc1c(NCCN)nc(-c2ccco2)c2c1CCCC2	.	18	-2	?	?
CCc1n[nH]c(=S)n1/N=C/c1cc(Br)c(OC)cc1OC	-4%	-7	-4	-23%	1
CCN(CC)S(=O)(=O)c1ccc(C)c(NC(=S)N2CCN(Cc3ccc4c(c3)OCO4)CC2)c1	-1%	-5	3	-5%	-99*
CCOc1ccc(-n2nc3cc(C)c(N)cc3n2)cc1	301%	48*	32*	?	107
O=C(NCCc1nc2ccccc2[nH]1)c1ccc([N+](=O)[O-])cc1	3%	-6	-4	23%	34
C[C@@H](c1ccccc1)N1C[C@H](COCc2ccccc2)Oc2cc(N3CCC[C@@H]3CO)ccc2S1(=O)=O	.	.	.	.	7
Cc1ccc(Nc2n[nH]c(C)c2[N+](=O)[O-])cc1C	285%	54	32*	?	116
O=C(CN1C(=O)C2CCCCC2C1=O)Nc1cccc(C(F)(F)F)c1 (stereo not given)	.	.	.	.	-7
C=CCNC(=O)COc1ccc(Br)cc1Cl	59%	56	33*	143%	-28
CC(=O)c1cccc(NS(=O)(=O)c2ccc(N/C=C\C(=O)c3ccc(F)cc3)cc2)c1	?	122*	37*	?	?
Cn1c(C(=O)c2ccncc2)cc2ccccc21	13µM*	13	9	?	-20
COc1ccc(Cl)cc1NC(=O)CSc1c2c(nc3ccccc13)CCC2	.	.	.	.	-70*
O=C1CN=C(Nc2ccccc2Cl)N1Cc1ccc2c(c1)OCO2	9%	18	1	49%	67
O=C(CSc1ccccn1)Nc1nc2ccc(Br)cc2s1	-6%	38	25*	?	2
CCCN(C(=O)c1cccc(-n2cccc2)c1)c1c(N)n(Cc2ccccc2)c(=O)[nH]c1=O	?	.	.	1%	-14
Cc1nonc1OCCNCc1c(C(=O)N(C)C)nc2ccc(Cl)cn12	?	12	-5	27%	-1
CC(C)CCOc1ccc(C2N=C(N)Nc3nc4ccccc4n32)cc1 (stereo not given)	.	.	.	.	-21
SMILES	Pf growth 48h	Shiga inhibitor	Cycloheximide cs	Pf growth 96h	HCMV inh
Cc1cc(NC(=O)CN(C)CC(=O)Nc2ccc(Cl)cc2)no1	.	.	.	.	11
COc1cc(CNCCO)ccc1OCCc1ccccc1	-19%	11	13*	8%	51
COc1ccc(-c2ccc(-c3noc(-c4ccccc4OC)n3)c(OC)n2)cc1	?	-6	2	-8%	-4
Cc1ccnc(NCn2nnc3ccccc32)c1	?	-17	-1	10%	30
CC(NC(=O)Nc1cccc(Cl)c1)C(c1cccs1)N1CCCC1 (stereo not given)	?	-11	0	9.3µM*	-26
Cc1ccc(SCC(=O)N2N=CCC2c2ccccc2)cc1 (stereo not given)	?	67	24*	10%	-15
COc1ccccc1NS(=O)(=O)c1cc(C(=O)NCC(c2ccc(F)cc2)N2CCOCC2)ccc1C (stereo not given)	12µM*	.	.	?	0
O=C1/C(=C/c2cccs2)NC(=S)N1C1CC1	14%	+	15	35%	-24
Cn1c(=O)[nH]c2cc(-c3noc(-c4ccc(C#N)cc4)n3)ccc21	.	.	.	.	-4
O=c1[nH]nc(CNc2ccc(OC(F)(F)F)cc2)c2ccccc12	-3%	28	21	7%	0
CCOc1ccc(Cc2c(C)[nH]c3ccc(C(=O)O)cc3c2=S)cc1	3%	-6	1	-26%	-79*
COc1ccc(C2C(C(=O)Nc3ccc(C)cc3C)=C(C)Nc3nc4ccccc4n32)c(OC)c1 (stereo not given)	.	.	.	.	-5
CCOc1ccc(Nc2nc(-c3cccc(Cl)c3)c3c(n2)-c2ccccc2OC3)cc1	.	.	.	.	-75*
Cc1nc(NC(=O)/C=C/c2ccc(C(C)(C)C)cc2)sc1C(=O)N(C)C	?	-3	-4	-3%	-19
COc1ccc([N+](=O)[O-])cc1NC(=S)NC(NC(=O)C(c1ccccc1)c1ccccc1)C(Cl)(Cl)Cl (stereo not given)	20%	2	7	?	-106*
Fc1ccccc1N1CCN(c2nc3ccccc3n3nnnc23)CC1	35%	23	14*	67%	-9
CCc1nn(CC(=O)NC2CC2)c(=O)c2cc3c(OC)cccc3n12	.	.	.	.	12
Nc1ccccc1C(=O)Nc1cccc2ccccc12	150%	36*	35*	111%	11
C=C(C)c1cccc(C(C)(C)NC(=O)NCc2ccncc2)c1	13µM*	19	0	?	-17
Cc1cccc(C)c1NC(=S)NN(Cc1ccccc1)c1ccccc1	.	-4	-4	4.7µM*	2
Cc1cc(C(=O)NCC23CC4CC(CC(C4)C2)C3)c(C)o1	-8%	21	-3	18%	.
CC(C)=CC(=O)Nc1ccc(OCc2ccccc2)cc1	?	126*	53*	0%	11
O=[N+]([O-])c1ccc(-c2cn3ccccc3n2)cc1	.	.	.	.	-65*
CC1(C(=O)NCc2cccc3ccccc23)CCN1CCc1ccccc1 (stereo not given)	.	.	.	.	-2
Cc1noc(C)c1COc1ccccc1C(=O)NC1CCC(C)CC1 (stereo not given)	?	55*	27*	4.1µM*	4
Nc1ccc2nn(-c3ccc(F)cc3)nc2c1	112%	95*	58*	?	82
